Inhibition data for 67 molecules are collected here from PubChem BioAssay AID1259374 (The Scripps Research Institute Molecular Screening Center, 2018).

Out of some 650,000 compounds screened, about 5,900 (0.91%) were called active. This is one part of a sample in which actives are shown more often than they occur. Rule as the data show it: active = inhibition above about 50%; inactive = the rest.

For the assay, the target named is Microphthalmia-associated transcription factor (Homo sapiens) (UniProt O75030). Description: MITF inhibitors, primary screen, biochemical, AlphaScreen, human (AID 1259374).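 Also: 0% = vehicle wells with protein.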 To be noted: AlphaScreen MITF homodimerization, bead proximity signal; at 2.6 µM; stronger effect = higher value. (In Alpha technology, singlet oxygen from a donor bead excites a nearby acceptor bead.)
Microphthalmia-associated transcription factor (Homo sapiens), sequence (O75030 whole entry, looked up): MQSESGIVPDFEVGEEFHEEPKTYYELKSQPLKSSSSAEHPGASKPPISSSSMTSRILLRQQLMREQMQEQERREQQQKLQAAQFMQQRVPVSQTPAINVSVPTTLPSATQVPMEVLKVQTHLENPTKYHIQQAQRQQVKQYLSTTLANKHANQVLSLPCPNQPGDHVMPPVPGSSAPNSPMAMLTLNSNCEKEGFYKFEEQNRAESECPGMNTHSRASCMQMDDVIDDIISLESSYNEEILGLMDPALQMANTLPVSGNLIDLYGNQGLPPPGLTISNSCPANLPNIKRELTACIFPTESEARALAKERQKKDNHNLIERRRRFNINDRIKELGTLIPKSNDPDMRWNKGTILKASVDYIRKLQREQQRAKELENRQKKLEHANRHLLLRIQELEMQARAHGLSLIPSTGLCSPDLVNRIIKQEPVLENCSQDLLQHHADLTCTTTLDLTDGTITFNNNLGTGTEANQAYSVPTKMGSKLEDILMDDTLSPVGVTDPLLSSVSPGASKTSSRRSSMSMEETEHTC
The inhibition is the change of the read-out against control, counted positive when it falls. As to `COc1cc(-c2cn[nH]c2)ccc1C(=O)NCC(C)c1cccs1` (configuration not stated), the inhibition was 0.52% (inactive). The result for `COc1cc(OC)c(OC)cc1CN1CCN(Cc2ccc3c(c2)OCO3)CC1` reads 49.8% (inactive); that for `O=S(=O)(NCC(c1ccc2c(c1)OCO2)N1CCOCC1)c1cccs1` (configuration not stated), 1.27% (inactive); that for `O=C(c1cccs1)N1CCC(N2CCN(Cc3ccccc3)CC2)CC1`, 76.7% (active).

For the molecule `O=C1C(=O)N(Cc2cccnc2)C(c2ccncc2)/C1=C(\O)c1ccccc1` (configuration not stated), the inhibition is 11.9% (inactive). For `Cc1ccc(N2C(=O)NC(=O)/C(=C\c3ccc(I)o3)C2=O)cc1C`, the inhibition is 41.7% (inactive). With `CCN1C(=O)C(C)(C)COc2ccc(NC(=O)COc3ccc4ccccc4c3)cc21` the figure was 8.12% (inactive); with `Cc1c2c(c(O)c3c(O)cccc13)C(=O)OC2[C@@H]1C(N(C)C)C(O)=C(C(N)=O)C(=O)[C@H]1O` (some centres not stated), 108% (active).

On to `COC(=O)c1sc(NC(=O)c2ccncc2)c(C#N)c1C`, for which the inhibition is 22.1% (inactive). The result for `COc1ccc(C(=O)N2CCc3c(nc(C)[nH]c3=O)C2)cc1Cn1nc(C)cc1C` reads 4.03% (inactive). Regarding `CC(C)c1cc(Br)ccc1OCCOCCN1CCN(C)CC1`, the inhibition is -24.1% (inactive). With `O=C(CSc1cccc[n+]1[O-])Nc1nc2ccccc2s1` the figure was 14.6% (inactive).

With `CC(=O)NC(CC(C)C)C(=O)NC(C(=O)OCc1ccccc1)C(C)C` (configuration not stated), the inhibition was 11.1% (inactive). The result for `CNC(=O)c1cc(F)ccc1Nc1cc(Nc2ccc(NC(C)=O)cn2)ncc1C(F)(F)F` reads 1.21% (inactive). With `COc1ccccc1N1CCN(S(=O)(=O)c2ccccc2[N+](=O)[O-])CC1` the figure was -2.42% (inactive); with `Cc1cc(OCC(O)CN2CCCC2)ccc1Cl` (configuration not stated), 8.73% (inactive). The result for `Cc1noc(C)c1-c1cccc(C(=O)NCCCN2CCCC2=O)c1` reads 12.4% (inactive); that for `O=C(NCC1CCCO1)C1CCC(Cn2c(SCc3ccc([N+](=O)[O-])cc3)nc3ccccc3c2=O)CC1` (configuration not stated), 1.86% (inactive).

As for `C=CCN1C(=O)/C(=C\c2cc(OC)ccc2OC)C(=O)NC1=S`, the inhibition was 18.8% (inactive). On to `CCCCSc1nnc(CNC(=O)Cc2ccccc2)n1-c1ccc(Cl)c(Cl)c1`, for which the inhibition is 15.1% (inactive). The result for `c1ccc(CCCCNc2nccc(Nc3ccncn3)n2)cc1` reads 61.3% (active). The result for `CC(C)(C)NC(=O)N1CCN(c2cc(N3CCCC3)ncn2)CC1` reads 5.52% (inactive). With `CS(=O)(=O)N(Cc1ccccc1)c1ccccc1C(=O)N1CCCCCC1` the figure was -12% (inactive).

With `C[C@@H](OCc1ccccc1)[C@@H]1NC(=O)[C@H]2CN(C(=O)Nc3cccc(F)c3)CCN2C1=O`, the inhibition was 75.3% (active). With `CCOC(=O)COc1cc2occ(Oc3cnn(-c4ccccc4)c3)c(=O)c2cc1CC` the figure was 9.58% (inactive). The result for `CC[C@@H]1NC(=O)[C@H]2CN(C(=O)NCc3ccccc3)CCN2C1=O` reads 75.7% (active).

Turning to `COc1cccc(NC(=O)C2CCN(S(=O)(=O)c3ccc4c(c3)oc(=O)n4C)CC2)c1`, the inhibition was -1.03% (inactive). `O=S(=O)(c1ccc(C2Nc3ccc(Cl)cc3C3C=CCC32)cc1)N1CCOCC1` (configuration not stated): the inhibition is -9.39% (inactive).

Regarding `COc1cccc(-c2ncnn2-c2sc3c(c2C#N)CCCCC3)c1`, the inhibition is 63.4% (active). With `Cc1ccc(C2/C(=C(/O)c3ccc(Cl)cc3)C(=O)C(=O)N2CCN(C)C)cc1` (configuration not stated) the figure was -18.6% (inactive); with `CCOc1cc(/C=N/NC(=O)CC(=O)NCC(C)C)ccc1O`, 14.6% (inactive). The result for `Cc1ccc(C)n1C(Cc1ccccc1)C(=O)O` (configuration not stated) reads 66.9% (active); that for `O=C(c1ccccc1F)N1CCN(c2ccc(-c3cccnc3)nn2)CC1`, 4.6% (inactive); that for `O=C1N[C@H](CO)C(=O)N2CCN(Cc3cccc(F)c3)C[C@H]12`, 10.2% (inactive). The result for `O=C(CC(Nc1ccc2ccccc2c1)c1cccnc1)c1ccccc1` (configuration not stated) reads 1.3% (inactive); that for `Cc1nc(N2CCCCC2C)c2c(C)c(C(=O)NC3CCCCC3)sc2n1` (configuration not stated), 9.14% (inactive). For `Cc1cnc(C)c(-c2ccc3c(c2)CC(CNC(=O)/C=C/c2cccc(F)c2F)O3)n1` (configuration not stated), the inhibition was 10.3% (inactive). As to `O=C1NC2(CCCCC2)N(C(=O)c2ccc(Cl)cc2)C2=C1CCCC2`, the inhibition was 9.62% (inactive). Turning to `Cc1ccc(NC(=O)c2cc3n(n2)C(C(F)(F)F)CC(c2ccc(Cl)c(Cl)c2)N3)cc1C` (configuration not stated), the inhibition was 12.4% (inactive). The result for `O=C(Oc1ccc2sc(=O)oc2c1)c1cccc(C(F)(F)F)c1` reads -7.72% (inactive); that for `CCOc1cc(/C=N/O)ccc1OCc1cccc(F)c1`, 9.06% (inactive).

Turning to `COc1ccc(C2=NNc3cccc4c(OC)ccc2c34)cc1OC`, the inhibition was 51.8% (active).

For `COC(=O)c1ccccc1NC(=O)c1cc2c(=O)oc3ccccc3c2s1`, the inhibition was -9.64% (inactive). With `CCCOc1ccc(C2C(=O)N(C3CCCCCC3)CC(=O)N2CC2COc3ccccc3O2)cc1OC` (configuration not stated) the figure was 14.9% (inactive); with `C=CCN=Cc1c(C)[nH]n(-c2ccc([N+](=O)[O-])cc2)c1=O`, 0.33% (inactive); with `CC(=O)c1cccc(N2C(=O)c3cccnc3C2=O)c1`, 50.6% (active). With `CCOC(=O)N1CCN(Cc2cc(Br)c(OC)cc2OC)CC1` the figure was 8.78% (inactive); with `Cc1ccc2nc3sc(C(=O)N4CC(=O)Nc5ccccc54)c(N)c3cc2c1`, -4.39% (inactive); with `CCc1ccc(NC(=O)Nc2ccccc2)cc1`, 7.42% (inactive).

With `COc1cc(Br)c(/C=C2/NC(=O)N(c3cccc(Cl)c3)C2=O)cc1OC`, the inhibition is -4.06% (inactive). Turning to `CCOC(=O)c1cc(-c2ccc(O)c(OC)c2)no1`, the inhibition was -12.8% (inactive). The result for `CC(NC(=O)CN(C)S(=O)(=O)c1cccs1)c1ccccc1` (configuration not stated) reads -11.7% (inactive); that for `COc1ccc(-c2csc3nc(C)n(N)c(=O)c23)cc1OC`, 14.4% (inactive); that for `CCc1ccccc1OCCCN1CCOCC1`, 38.5% (inactive). With `C/C(=N\Nc1ccc(Cl)nn1)c1ccccc1O` the figure was 61.1% (active). With `CC1CCN(S(=O)(=O)c2ccc(F)c(C(=O)Nc3cc(Cl)ccc3Cl)c2)CC1` the figure was -3.2% (inactive); with `COc1cccc(CN2CCN(C/C=C/c3ccccc3)CC2)c1OC`, 63.1% (active).

Consider `CCCS(=O)(=O)N1CCN(C(C)C)CC1`, for which the inhibition was 87.2% (active). With `O=C1NC(=S)N(Cc2ccco2)C(=O)/C1=C\c1ccc(N2CCOCC2)cc1`, the inhibition is 75.1% (active). Regarding `COc1cc(Nc2nc(Nc3cc(OC)c(OC)c(OC)c3)c3[nH]cnc3n2)cc(OC)c1OC`, the inhibition is -7.41% (inactive).

On to `CCN1CCN(CC(=O)c2cc(OC)c(OC)c(OC)c2)CC1`, for which the inhibition is 6.5% (inactive). As for `COc1cccc2c1OC1(CCN(C(=O)Cc3cccs3)CC1)OC2`, the inhibition is 0.59% (inactive). With `COc1ccc(C(=O)Nc2nc(C)c(C)s2)c(OC)c1` the figure was 20.7% (inactive); with `C[C@@H](OCc1ccccc1)[C@@H]1NC(=O)[C@H]2CN(Cc3ccc4ncccc4c3)CCN2C1=O`, 15.9% (inactive); with `OCCN1CCN(CC(O)COCCOc2ccc(Cl)cc2)CC1` (configuration not stated), -9.2% (inactive). With `Cc1nc2sc(C(c3ccccc3Cl)N3CCC4(CC3)OCCO4)c(O)n2n1` (configuration not stated) the figure was 60% (active); with `COc1ccc(S(=O)(=O)N2CCN(CCNC(=O)c3ccc(-c4ccccc4)cc3)CC2)cc1`, 8.93% (inactive).
